Legend:
Conditions in all cases: concentration: 1 μM, replicates: in singlicate; n = 1
TSSK1B = test system: TSSK1B
TSSK3 = test system: TSSK3
TTK = test system: TTK
TXK = test system: TXK
[1] = test system: TYK2(JH1domain-catalytic)
[2] = test system: TYK2(JH2domain-pseudokinase)
TYRO3 = test system: TYRO3
ULK1 = test system: ULK1
ULK2 = test system: ULK2
ULK3 = test system: ULK3
VEGFR2 = test system: T1, VEGFR2
T1 construct: gene KDR

VPS34 = test system: T2, VPS34
T2 construct: gene PIK3C3

VRK2 = test system: VRK2
WEE1 = test system: WEE1
WEE2 = test system: WEE2
WNK1 = test system: WNK1
WNK2 = test system: WNK2
WNK3 = test system: WNK3
WNK4 = test system: WNK4
YANK1 = test system: T3, YANK1
T3 construct: gene STK32A
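Note: KINOMEscan kinase panel screen.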

SMILES | %Inh (TSSK1B) [%] | %Inh (TSSK3) [%] | %Inh (TTK) [%] | %Inh (TXK) [%] | %Inh [1] [%] | %Inh [2] [%] | %Inh (TYRO3) [%] | %Inh (ULK1) [%] | %Inh (ULK2) [%] | %Inh (ULK3) [%] | %Inh (VEGFR2) [%] | %Inh (VPS34) [%] | %Inh (VRK2) [%] | %Inh (WEE1) [%] | %Inh (WEE2) [%] | %Inh (WNK1) [%] | %Inh (WNK2) [%] | %Inh (WNK3) [%] | %Inh (WNK4) [%] | %Inh (YANK1) [%]
COc1ccc(CSc2nnc(-c3ccc4nccn4c3)o2)cc1C(F)(F)F | 0 | 1 | 64 | 6 | 8 | 5 | 3 | 0 | 4 | 0 | 10 | 7 | 7 | 9 | 0 | 0 | 0 | 0 | 2 | 20
COC(=O)c1cccc(NC(=O)NC2CCN(c3ccnc(Nc4ccc(F)cc4)n3)C2)c1 (stereo not shown) [GSK1379725] | 0 | 3 | 0 | 0 | 0 | 23 | 0 | 15 | 0 | 12 | 0 | 0 | 0 | 16 | 5 | 0 | 18 | 27 | 0 | 0
Cc1ccc(NC(=O)Nc2ccc(Cl)c(C(F)(F)F)c2)cc1-c1ccc(C(=O)Nc2ccncc2)cc1 [GSK1398470] | 0 | 9 | 32 | 0 | 0 | 0 | 0 | 44 | 0 | 51 | 0 | 0 | 8 | 3 | 10 | 0 | 8 | 0 | 0 | 60
CC(C)c1ccc(O)cc1Nc1ccnc2ccc(C(F)(F)F)cc12 [GW482059] | 0 | 3 | 2 | 19 | 23 | 0 | 0 | 20 | 0 | 8 | 0 | 15 | 0 | 0 | 5 | 1 | 0 | 0 | 0 | 0
COc1cccc(NC(=O)Nc2ccc(C)c(-c3ccc(C(=O)Nc4ccncc4)cc3)c2)c1 [GSK1398474] | 0 | 6 | 13 | 0 | 0 | 0 | 0 | 6 | 0 | 0 | 6 | 0 | 0 | 11 | 4 | 0 | 0 | 28 | 0 | 18

From publication PMC5540273 (PLoS ONE, 2017)
